# High-throughput results as filed in PubChem.
# Hits are enriched below; roughly 11% of the tested compounds scored in any of these assays.
# Gal4-VP16 FLuc = inhibits Gal4-VP16 luciferase reporter, ROR gamma counter-screen. Drosophila S2 Gal4-VP16 UAS-luciferase, luminescence, 20 h. Potency, µM (top dose mostly 53.6 µM), hits mostly inhibitors. hit rate 3.5% among 310,000;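 further: Gal4-VP16 expression switched on by copper sulfate through the metallothionein promoter; nearly all actives have a fitted effect of over 50% in size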
# SW480 rereplic = DNA re-replication induction in SW480 cells; SW480 DNA re-replication, Hoechst DNA content imaging, 48 h; Potency, µM (titrated, usually from 46.1 µM), most hits filed as activators; hit rate 1.8% among 340,000; further: nearly all actives have a fitted effect of over 55% in size
#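 250 cells/well; 23 nL cpd via pin tool; 48 hr, 37 C, 5% CO2; Hoechst 40 min; imager read of total nuclear intensity, ex 405/em 500-530 nm.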
# RORg inh = inhibitors of mouse ROR gamma transcriptional activity; P51450; Drosophila S2 Gal4-RORgamma UAS-luciferase reporter, 20 h; Potency, µM (highest dose often 53.6 µM), usual class: inhibitors; hit rate 5.4% among 310,000; AID 2551; further: nearly all actives have a fitted effect of over 60% in size
# Target sequence (P51450 whole entry, looked up, the tested form may be a part): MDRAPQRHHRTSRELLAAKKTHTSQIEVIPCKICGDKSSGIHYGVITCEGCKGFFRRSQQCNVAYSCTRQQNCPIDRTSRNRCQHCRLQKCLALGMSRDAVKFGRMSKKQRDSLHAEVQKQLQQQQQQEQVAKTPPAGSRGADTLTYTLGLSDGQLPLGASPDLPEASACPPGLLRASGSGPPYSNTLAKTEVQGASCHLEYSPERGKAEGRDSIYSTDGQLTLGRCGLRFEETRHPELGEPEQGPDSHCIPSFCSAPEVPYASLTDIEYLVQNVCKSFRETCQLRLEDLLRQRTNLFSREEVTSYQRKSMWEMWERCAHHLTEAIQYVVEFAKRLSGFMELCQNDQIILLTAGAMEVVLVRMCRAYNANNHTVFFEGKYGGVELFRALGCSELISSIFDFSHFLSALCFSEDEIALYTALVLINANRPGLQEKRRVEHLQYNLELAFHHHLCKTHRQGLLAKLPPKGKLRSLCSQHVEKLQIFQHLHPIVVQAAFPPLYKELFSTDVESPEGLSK
#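 ROR gamma transcriptional activity was tracked as Gal4-UAS luciferase output in stably transfected Drosophila Schneider cells, with compound added 1 hr before 700 uM copper sulfate induction and a 20 hr ambient-temperature incubation.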
# IL1B secr inh = inflammasome signaling inhibition, IL-1 beta readout; THP-1 LPS/ATP IL-1B secretion, AlphaLISA, 16 h; hits give low values; activity change, % at 57.5 µM; hit rate 4.7% among 360,000; in the data active means activity change below about -50%; inconclusive means mostly about -30% to -49%
#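 THP-1 cells pretreated 1 hr with compounds (up to 57.5 uM final), then stimulated with LPS (250 ng/mL final) plus ATP (1.25 mM final); secreted IL-1B measured by AlphaLISA after 16 hr, decreased signal indicating inhibition.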
# MCF10A rereplic = inducers of DNA re-replication in MCF 10A breast cells | MCF 10A DNA re-replication, Hoechst nuclear intensity, 48 h | Potency, µM (top dose mostly 46.1 µM), actives largely listed as activators | hit rate 2.9% among 350,000; further: nearly all actives have a fitted effect of over 50% in size
# Numbers stand for hits; 0 = inactive; ? = inconclusive; - = not tested or not shown; [ ] = remark or other dose. Unless noted, the call rests on the fitted dose curve; in most records, active means well fitted curve in the direction sought with a large enough effect; inconclusive means small, poorly fitted or top-dose-only effect, or another doubt; inactive means no such curve, though single readings can be large; an effect the other way counts as inactive or inconclusive.
SMILES,Gal4-VP16 FLuc,SW480 rereplic,RORg inh,IL1B secr inh,MCF10A rereplic
CCN1CCN(C(=O)CCCCCn2c(=O)[nH]c3cc(C(=O)OC)ccc3c2=O)CC1,0,0,0,0,0
CCc1nc2ccc(C(=O)NCCNC(C)=O)cn2c1N(CC)CCOC,-,-,-,0,-
O=C(NCc1nc(-c2ccc(Cl)cc2)no1)c1ccc2c(c1)OCO2,0,0,0,0,?
CC(C)NC(=O)NC(=O)COC(=O)CCCSc1nc2ccccc2s1,6.3µM,0,11µM,0,0
Cc1cc([N+](=O)[O-])ccc1NC(=S)NC1CCCC1,0,0,0,0,0
c1cncc(-c2cc(-n3ccnc3)ncn2)c1,0,-,0,-,-
CCN(CC)CCNC(=O)C(=O)Nc1ccc2c(c1)N(S(=O)(=O)c1cccs1)CCC2,-,5.17µM,-,0,?
COCc1nnc(NC(=O)c2ccc(S(=O)(=O)N(C)Cc3ccccc3)cc2)o1,2.2µM,?,0.79µM,0,0
C#CCNC(=O)C1=C[C@H](c2ccc(C(F)(F)F)cc2)C[C@H](OCc2ccc(CO)cc2)O1,0,?,0,0,4.1µM
CC(C)C(C)(C#N)NC(=O)COC(=O)C1CCN(S(=O)(=O)c2ccc3c(c2)OCCO3)CC1 (stereo not given),-,0,-,0,0
Cc1cc(OCC(=O)OCC(=O)N(C)C2CCS(=O)(=O)C2)ccc1Cl (stereo not given),-,0,-,0,0
c1csc(-c2ccn[nH]2)c1,0,0,0,0,0
Cc1ccc(C)c(N2CCN(C(=O)c3ccc(N4CCOCC4)c([N+](=O)[O-])c3)CC2)c1,0,0,0,-51,0
COc1ccc(OC)c(C(C(=O)NC2CCCCC2)N(C(=O)c2snc(C(N)=O)c2N)c2ccccc2OC)c1 (stereo not given),0,0,0,0,0
CC1C/C(=N\NC(N)=S)c2cc(Cl)ccc2S1 (stereo not given),2µM,0,0.63µM,0,0
COc1cc(CN(C)CC(=O)c2[nH]c(C)c(C(C)=O)c2C)ccc1OC(F)F,2.82µM,0,0,0,0
O=C(Nc1ccc(Cl)cn1)C1COc2ccccc2O1 (stereo not given),?,0,4µM,0,0
CCC(C)C(NC(=O)C1CCC(C)CC1)C(=O)NCCCN1CCCCC1CC (stereo not given),0,0,0,-63,0
CC(C)NC(=O)c1ccc(C2SCC(=O)N2Cc2ccccc2)cc1 (stereo not given),?,0,0,0,7.3µM
CCc1ccccc1NNC(=O)c1snnc1C,0,11.6µM,0,-,?
Cc1nc2ccc3nc(NC(=O)C4COc5ccccc5O4)sc3c2s1 (stereo not given),?,0,0,0,?
CCOC(=O)C1=C(C)N(C)C(C)=C(C(=O)OCC)C1c1ccc(Cl)cc1,22µM,?,0,?,23µM
Cc1onc(-c2ccccc2Cl)c1C(=O)N1CCCCC1C (stereo not given),0,0,0,0,0
CC1CCN(CC(O)Cn2c3ccccc3c3ccccc32)CC1 (stereo not given),0,0,0,-62.5,0
COc1cccc2cc(CC(=O)c3ccccc3)c(=O)oc12,0,0,0,0,0
SMILES,Gal4-VP16 FLuc,SW480 rereplic,RORg inh,IL1B secr inh,MCF10A rereplic
Oc1ccc(-c2n[nH]c(C(F)(F)F)c2-c2ccccc2)c(O)c1,1.6µM,0,5.6µM,-78,?
Cc1cccc(C(=O)O)c1NC(=O)Cc1cccc2ccccc12,-,0,-,0,0
Cc1cc(C)n(/N=C/c2ccccc2O)c(=O)c1,0,0,0,0,0
CN(Cc1cccc(C(F)(F)F)c1)Cc1nc(-c2cnccn2)no1,0,0,0,0,0
O=c1ccc2ccc(OCc3ccccc3)cc2o1,0,0,0,0,0
C=CCNC(=O)/C(C#N)=C/c1c(N(Cc2ccccc2)Cc2ccccc2)nc2ccccn2c1=O,0,0,0,-53,0
CCC(=O)Nc1ccc2oc(-c3cccc(C)c3)nc2c1,2.24µM,0,0.794µM,0,0[9.22 µM]
O=C1CC(N2CCCCC2)C(=O)N1c1ccccc1 (stereo not given),20µM,0,10µM,0,0
Cc1nn(C)cc1/C=C(/C#N)C(N)=O,0,0,0,0,0
CCCCn1c(SCC(=O)c2ccccc2)nc2ccsc2c1=O,0,0,?,-59,0
CC(=O)c1cccc(NC(=O)c2noc3c2CCc2ccccc2-3)c1,2.2µM,0,0.71µM,0,?
O=[N+]([O-])c1ccc(S(=O)(=O)c2cccc(C(F)(F)F)c2)nc1,-,4.1µM,-,-102,5.2µM
Cc1ccc(-c2[nH]c(-c3ccc(C(=O)O)cc3)nc2-c2ccccc2)cc1,0,?,0,0,9.2µM
CC(=O)Nc1cn(-c2ccccc2)nc1-c1ccccc1,0,0,0,-79,0
CCOC(CN1CCN(CC(C)C(=O)c2ccccc2)CC1)c1ccccc1 (stereo not given),0,0,0,-,0
Cc1cccc(NC2=C/C(=N/S(=O)(=O)c3cccs3)c3ccccc3C2=O)c1,0,?,0,-83,2.9µM
CC1(C(=O)Nc2ccc3c(c2)OCCO3)CCN1C(=O)C1(c2ccc(Cl)cc2)CC1 (stereo not given),-,-,-,0,-
Cc1ccc(Cn2c(SCC(=O)N3CC(=O)Nc4ccccc43)nc3ccccc3c2=O)cc1,?,-,1.58µM,0,0
CCN(CC)CCNC(=S)Nc1ccc2nc(N3CCN(CC)CC3)cc(C)c2c1,0,?,0,-58.6,?
COc1cc(OC)c(OC)cc1/C=C1/Cc2ccccc2C1=O,0,0,0,0,0
Cn1cc([N+](=O)[O-])c(C(=O)Nc2ccc(-c3nc4ccccc4o3)cc2)n1,0,?,0,-86,3.7µM
Cc1ccc(NC(=O)c2cc(-c3ccccc3)n[nH]2)cc1,0,0,0,-75,0
CCC(=O)c1ccc(OCC(=O)Nc2ccccc2C(=O)N2CCCCC2)cc1,-,0,-,-62.0,0
CCCN(CCC)C(=O)CC(c1ccccc1)c1cc(Br)ccc1O (stereo not given),0,0,0,-90,?
COc1ccc(-n2c(SCC(=O)O)nc3sc4c(c3c2=O)CCCC4)cc1,0,0,0,0,0
SMILES,Gal4-VP16 FLuc,SW480 rereplic,RORg inh,IL1B secr inh,MCF10A rereplic
Cn1c(=O)c(C(=O)COC(=O)c2cc(-c3ccco3)nc3ccccc23)c(N)n(Cc2ccccc2)c1=O,0,?,0,-,23.1µM
Cc1ccccc1OCC(O)CNC1CCCC1 (stereo not given),0,0,0[1.91 µM],0,?
O=C(/C=C/c1cccc(Cl)c1Cl)OCC(=O)N1CCOCC1,-,0,-,?,0
CSc1ccccc1NC(=O)C(C)N(C)CC(=O)N1CCN(Cc2ccccc2)CC1 (stereo not given),-,0,-,0,0
COc1ccc(NC(=O)C(=O)NCC2CCCN2S(=O)(=O)c2cccs2)cc1 (stereo not given),-,2.59µM,-,0,6.51µM
O=C1c2ccccc2S(=O)(=O)N1Cc1nc2ccccc2s1,3.98µM,0,3.16µM,0,0
CC(=O)Nc1ccc(Oc2ncccn2)cc1,-,0,0,0,0
NC(=O)c1ccc(N=Cc2c(O)ccc3ccccc23)cc1,-,0,-,0,0
O=C(CSc1nnc(CNC(=O)c2cccs2)o1)c1ccc(Cl)cc1,0,0,0,-57.6,0
